Screens: PubChem BioAssay, Paczesny and Yang Labs, IUPUI and University of Michigan
This is one part of a sample in which hits are shown more often than they occur.
ST2 inh: inhibitors of human ST2 (IL1RL1) binding to IL-33, primary screen, biochemical, AlphaLISA | AlphaLISA ST2-Fc/biotin-IL-33 interaction, 1 h | 2.3% of 78,000 active | inhibition, % for hits at 17 µM | AID 1259354, 2018; in the data active = inhibition above about 30%
Target sequence (Q01638 whole entry, looked up): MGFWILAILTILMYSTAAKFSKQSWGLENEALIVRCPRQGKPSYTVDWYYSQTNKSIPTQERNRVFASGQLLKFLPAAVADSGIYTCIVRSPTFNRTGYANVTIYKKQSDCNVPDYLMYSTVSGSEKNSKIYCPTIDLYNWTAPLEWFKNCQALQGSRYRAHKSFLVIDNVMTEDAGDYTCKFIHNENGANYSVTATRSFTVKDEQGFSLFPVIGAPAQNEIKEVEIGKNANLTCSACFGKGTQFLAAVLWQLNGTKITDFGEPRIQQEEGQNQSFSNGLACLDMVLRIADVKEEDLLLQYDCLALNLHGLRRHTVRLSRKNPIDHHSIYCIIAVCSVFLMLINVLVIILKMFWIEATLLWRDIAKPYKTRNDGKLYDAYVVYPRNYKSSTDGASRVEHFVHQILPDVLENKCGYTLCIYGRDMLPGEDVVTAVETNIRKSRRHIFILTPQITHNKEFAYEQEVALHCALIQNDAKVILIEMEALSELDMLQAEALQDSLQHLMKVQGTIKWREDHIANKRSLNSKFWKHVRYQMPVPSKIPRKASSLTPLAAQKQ
Numbers stand for hits; - = inactive.

SMILES	ST2 inh
Cc1nc(NC(=O)c2sc3ccccc3c2Cl)sc1C(=O)N(C)C	-
Oc1ccc(N=Cc2cccc(I)c2O)cc1-c1nc2ccccc2o1	41%
COc1ccc(/C=C2\N=C(c3cccc(I)c3)OC2=O)cc1	31%
CCOc1ccc(N=C/C(=C/Nc2ccc(OCC)cc2)c2ccccc2)cc1	36%
CC(C)Cc1cc(C(=O)N2CCN(C(=O)c3ccccc3)CC2)no1	-
CCc1ccccc1NS(=O)(=O)c1cc(Br)cc2c1N(C(=O)C1CC1)CC2	-
CC(C(=O)NCc1cccnc1N(C)C)n1cnc2ccccc21 (stereo unspecified)	-
N#C/C(=C\c1cccc(F)c1)c1nc2ccccc2[nH]1	-
COc1ccc(-c2ncc(Cl)cn2)c2ccc(C)nc12	-
COc1ccc(CN2C[C@H](O)C[C@H]2c2nc(-c3ccncc3)no2)cc1	-
Cc1ccc(S(=O)(=O)N2CCC(C(=O)N3CCN(C)CC3)CC2)cc1	-
COc1ccc(CNC(=O)c2ccc(C#CC(C)(C)O)cc2)cc1	-
O=c1oc2ccc(Br)cc2cc1-c1nnc(-c2ccccc2Br)o1	-
Cc1csc2ncc(C(=O)Nc3cccc(Cl)c3)c(=O)n12	-
Cc1nc(C(C)NC2CCN(S(C)(=O)=O)CC2)n[nH]1 (stereo unspecified)	-
CCOc1nnc(-c2ccc(C)cc2)c2ccccc12	-
CN1CCN(Cc2cc(O)ccc2[N+](=O)[O-])CC1	-
CC1(C)CC(=O)C2=C(C1)Nc1cc(C(=O)c3ccccc3)ccc1NC2c1cccnc1 (stereo unspecified)	33%
Fc1cccc(-c2nnc3n2N=C(c2cccc(Br)c2)CS3)c1	-
O=C(O)CCC(=O)N[C@H]1CCN2C(=O)c3cc(-c4ccccc4)ccc3NC(=O)[C@H]12	-
CCCSc1nc2nc3c(cc2c(=O)n1-c1ccc(OC)cc1)COC(C)(C)C3	44.0%
O=c1[nH]c2ccc(N=Cc3cc(O)ccc3Br)cc2[nH]1	-
CC1(C)C(C#N)=C(SCC(N)=O)NC(=O)C1C#N (stereo unspecified)	-
Cc1ccc(-n2nc3ccc(NC(=O)c4ccc5c(c4)OCCO5)cc3n2)cc1Cl	34%
CCOC1=NC2Nc3ccccc3N(CC)C2C1c1ccc([N+](=O)[O-])cc1 (stereo unspecified)	-
SMILES	ST2 inh
COc1ccccc1NC(=O)C(=O)N1CCCCC1	-
Oc1oc(-c2ccc(Cl)cc2)nc1C=Nc1ccccc1Cl	-
COc1ccc(OC)c(-c2cc(C(=O)NCCN3CCOCC3)no2)c1	-
O=c1/c(=C/c2ccncc2)sc2n1CN(c1ccc3c(c1)OCO3)CN=2	-
Cc1cc(N(C)C)nc(N2CCN(S(=O)(=O)c3ccc4c(c3)Cc3ccccc3-4)CC2)n1	-
CCOc1cc(/C=C2/SC(=Nc3ccccc3)NC2=O)ccc1OC	-
CC(=O)Nc1ccc(S(=O)(=O)N2CCN(c3nc(C)cc(N4CCCC4)n3)CC2)cc1	-
COc1cc(C2=N/C(=C\C=C\c3ccccc3)C(=O)O2)cc(OC)c1OC	30%
COC(=O)c1sc2ccccc2c1NC(=O)c1ccc(Br)s1	-
CCOC(=O)C1=C(C)Nc2nc(SCc3ccccc3Cl)nn2C1c1cccs1 (stereo unspecified)	-
COCCNC(=O)[C@@H](C)[C@@H]1CC[C@@]2(C)CC[C@H](NC(=O)C3CC3)[C@@H](C)[C@@H]2[C@H]1O	-
COCCN[C@H]1[C@@H]2OC[C@@H](O2)[C@@H](NCc2ccc(F)cc2)[C@@H]1O	-
O=c1c2c(-c3ccc(Br)cc3)csc2ncn1-c1ccccc1	-
Cc1c(O)ccc2c(=O)c(Oc3ccccc3)coc12	-
O=C1N=C(N2CCCC2)S/C1=C/c1cccc(O)c1	-
Brc1ccc(-c2ncnn2-c2ccc(Br)nc2)cc1	-
O=S(=O)(NC1CC1)c1ccc(Br)cc1	-
O=C(CCS(=O)(=O)c1cccc2nonc12)N1CCN(c2ccccc2)CC1	-
Nc1nc(-c2ccccc2)cs1	-
CCc1nc(-c2nccn2CC2(c3ccccc3)CCOCC2)c(C)[nH]1	-
COc1ccc(NC(=O)CCCn2c(=O)c3sccc3n(CC(N)=O)c2=O)cc1	-
O=c1cc(CN2CCCC(O)(CO)CC2)[nH]c2ccc(Cl)cc12 (stereo unspecified)	-
CN1CCN(CC(=O)N2CCCc3c2c(=O)oc2ccc(OCc4ccccc4)cc32)CC1	39%
Cc1ccc(S(=O)(=O)N(C#N)c2nc(C)cc(C)n2)cc1	-
CN(CCn1ccc2ccccc21)C(=O)Cc1nn[nH]n1	-
SMILES	ST2 inh
O=C(O)COc1ccc(C=C2C(=O)c3ccccc3C2=O)cc1Cl	-
CCN(Cc1ccncc1)C1CCCN(C(=O)C(C)(C)c2ccccc2)C1 (stereo unspecified)	-
Cc1ccc2nc(-c3ccco3)c(Nc3ccccc3)n2c1	-
CC(=O)OCCn1nc(-c2ccccc2)c2ccccc2c1=O	-
COc1ccc(/C(N)=N\OC(=O)c2ccc3c(c2)OCO3)cc1OC	-
COc1ccc(N(CC(=O)Nc2ccc(F)cc2)S(C)(=O)=O)cc1Cl	-
NC(=O)CCc1c[nH]c2ccccc12	-
COc1cccc(NC(=O)Cn2c(-c3ccccc3F)nc3ccccc3c2=O)c1	-
CCCn1cnc2cc(NCc3ccc(Cl)cc3Cl)ccc21	-
Cc1c(C(=O)N2CC(C)CC(C)C2)oc2ccc(S(=O)(=O)N3CCC4(CC3)OCCO4)cc12 (stereo unspecified)	-
Nc1ccc(Cl)c2c1C(=O)c1ccccc1C2=O	42%
O=C(Nc1cccc(F)c1)C12CC3CC(CC(C3)C1)C2	-
COc1cccc(C(=O)Nc2nc(C(F)(F)F)c(-c3ccccn3)s2)c1	-
CCOc1cc(/C=C2/NC(=O)NC2=O)ccc1OCc1ccccc1C#N	-
CC(C)Cn1cc(C(=O)NCc2cccnc2)c2c3ccccc3n(C)c2c1=O	-
COc1ccc(CCNC(=O)c2ccc(Cn3c(=O)[nH]c4ccsc4c3=O)cc2)cc1OC	-
Cc1ccc(S(=O)(=O)Nc2ccccc2Br)cc1[N+](=O)[O-]	-
COc1ccc(NC(=O)O[C@@H]2CO[C@H]3[C@@H]2OC[C@@H]3NC(=O)Nc2cccc(C#N)c2)cc1	66%
COc1cccc(NC(=O)N2CC[C@H](c3nnc(-c4ccc(N(C)C)cc4)o3)C2)c1	-
O=C(CN1C(=O)S/C(=C\C=C\c2ccccc2)C1=O)Nc1ccc(C(=O)O)cc1	32.0%
Cc1ccc(OCC(O)C(C)NC(C)C)c2c1CCC2 (stereo unspecified)	-
c1cnc(-c2cc(NC3CCNCC3)nc3[nH]ccc23)cn1	33.0%
CSc1ccc(NC(=O)c2sc3nc(-c4ccc(F)cc4)ccc3c2N)cc1	44.0%
Cc1cccn2c(=O)c(C=Nc3ccccc3)c(NCc3ccco3)nc12	-
O=C1S/C(=C\c2ccccc2Cl)C(=O)N1c1ccc(O)cc1	38.0%
CCOc1ccc(C2C3=C(CCCC3=O)NC3=C2C(=O)c2ccccc23)cc1 (stereo unspecified)	36%
Cc1cc(Cl)ccc1NC(=O)CN(c1ccccc1F)S(C)(=O)=O	-
